Only some compounds are listed: those with a hit (about 14% of all), similar ones and a draw of the others.
HCMV antiviral – blocks human cytomegalovirus replication. HFF cells, HCMV-luciferase reporter, 72 h; stronger effect = lower value. activity change, negative = inhibition, % at 57.5 µM. actives 4.5% (n = 410,000). AID 1259415; in the data active = activity change below about -60%; inconclusive = no clear call, values can overlap the other calls; inactive = above about -39%
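Steps: HFFs plated, 16 h 37C; compounds added; HCMV-luciferase added to MOI 1 PFU/cell; 72 h 37C; OneGlo reagent, 5 min room temperature; luminescence read, normalized to controls.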
LASV entry inh – Lassa virus entry inhibition | actives 1.2% (n = 300,000) | AID 540256 | Lassa virus pseudotype entry inhibition, cell reporter | Potency, µM (doses to about 37.9 µM), most hits filed as inhibitors; calls by dose curve; tested in HEK293 cells; note: nearly all actives have a fitted effect of over 50% in size
Marburg entry inh – Marburg virus entry inhibition; Marburg virus pseudotyped entry inhibition, cell reporter; Potency, µM (doses to about 37.8 µM), most hits filed as inhibitors; actives 1.8% (n = 300,000); AID 540276; calls by dose curve; tested in HEK293 cells
Pf growth 96h – inhibits malaria parasite growth, 96 h; Potency, µM (doses to about 28.7 µM), actives largely listed as inhibitors; P. falciparum luciferase reporter growth, 96 h; AID 504834; actives 6.9% (n = 320,000)
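Parasite growth measured via integrated firefly luciferase reporter in P. falciparum. Infected erythrocytes at 2% hematocrit, 0.05% parasitemia final were treated 96 hours at 37 C under 5% CO2, and luminescence was read.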
HCV inh – blocks hepatitis C virus; AID 651820; Potency, µM (titrated, usually from 41.8 µM), actives largely listed as inhibitors; Huh7.5.1 HCVcc-Cre infection, luciferase reporter, 44 h; actives 3.4% (n = 340,000)
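Reporter virus HCVcc-Cre (~0.5 moi) infects cells exposed to compound; seeding density 1,000 cells/well with 4 h settling beforehand. Luminescence, 15 sec read, taken 44 h post-infection following a 15 min RT substrate incubation.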
Pf growth 48h – inhibits P. falciparum growth in the first generation, 48 h. P. falciparum luciferase growth in erythrocytes, 48 h. Potency, µM (series often up to 28.7 µM), hits mostly inhibitors. actives 5.9% (n = 310,000)
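Growth was read as firefly luciferase luminescence after a 48 h, 37 C, 5% CO2 exposure of compounds to reporter-bearing P. falciparum cultures (0.1% parasitemia, 2% hematocrit final) in Albumax-supplemented RPMI 1640.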
Each line names hits and unclear results; the compound was inactive in the other large screens. Unless noted, calls come from the whole dose curve; as a rule, active = well fitted inhibition curve with a large enough effect; inconclusive = small, poorly fitted or top-dose-only effect, or another doubt; inactive = no such curve, though single readings can be large or run the other way.

CCN(CC)c1ccc(N=Cc2c(O)n(-c3ccc(OC)cc3)c(=O)[nH]c2=O)cc1	LASV entry inh inconclusive, Pf growth 96h 10µM (no result: Pf growth 48h)
COc1cc(/C=C/C(=O)NC(=O)c2ccccc2O)ccc1O	Pf growth 48h inconclusive (no result: HCMV antiviral, LASV entry inh, Marburg entry inh)
Cc1cc(NCCN2CCOCC2)n2nc(C)c(-c3ccccc3)c2n1	HCV inh inconclusive (no result: Pf growth 96h)
Cc1ccc(-c2nc3cc(C)ccc3o2)cc1	LASV entry inh 14µM, Marburg entry inh inconclusive
Cc1nnc(NC(=O)CSCc2cc(=O)c3cc(Cl)ccc3[nH]2)s1	none (no result: Marburg entry inh, Pf growth 96h, HCV inh, Pf growth 48h)
Cc1ccc(C[n+]2cccc(-c3ccccc3)c2)c(C)c1	HCMV antiviral -95.7, LASV entry inh inconclusive, Marburg entry inh inconclusive, Pf growth 96h 0.329µM, HCV inh inconclusive, Pf growth 48h 0.928µM
COc1ccc(C)cc1NC(=O)CSc1nnc(-c2ccco2)n1Cc1ccco1	Pf growth 96h 10µM, HCV inh inconclusive
COc1cc(/C=N/n2nnnc2N)cc(Cl)c1OC	Marburg entry inh inconclusive (no result: Pf growth 96h, Pf growth 48h)
CN1CCN(c2ccc(C(CC(N)=O)NC(=O)c3ccccc3)cc2[N+](=O)[O-])CC1 (stereo not drawn)	HCMV antiviral -62.4, Pf growth 96h inconclusive (no result: LASV entry inh, Marburg entry inh)
COc1ccc(N(C(=O)c2snc(C(N)=O)c2N)C(C(=O)NC2CCCCC2)c2ccc(C)o2)c(OC)c1 (stereo not drawn)	HCMV antiviral inconclusive, HCV inh inconclusive, Pf growth 48h 13.1µM (no result: LASV entry inh)
Cc1cc(NCCCn2ccnc2)n2ncc(-c3ccccc3)c2n1	LASV entry inh 4.5µM, Marburg entry inh inconclusive (no result: HCMV antiviral)
CCOc1ccc2nc(N/C(N)=N/C(=S)Nc3ccc(C)c(C)c3)nc(C)c2c1	Pf growth 96h 6.6µM, Pf growth 48h 6.6µM
CN(CCc1ccccc1)C(=O)c1ccc(NC(=O)Cc2ccc(NC(=O)C3CCN(C(=O)CCc4ccccc4)CC3)cc2)cc1	HCMV antiviral -88.4, HCV inh 25.1µM (no result: LASV entry inh, Marburg entry inh, Pf growth 96h, Pf growth 48h)
CC(C)c1cc(Cn2c3ccccc3c(=O)n2C(C)CBr)on1 (stereo not drawn)	none (no result: LASV entry inh, Marburg entry inh, Pf growth 96h, HCV inh, Pf growth 48h)
CC(C)C1C(=O)CC(c2ccccc2)NC1c1ccccc1 (stereo not drawn)	Pf growth 96h 1.17µM (no result: LASV entry inh, Marburg entry inh)
CC1NC(=O)c2ccccc2-n2c1nc1cc(F)ccc1c2=O (stereo not drawn)	none (no result: LASV entry inh, Marburg entry inh)
COc1cc(NC(=O)N2CCC3(CC2)Nc2ccccc2-n2cccc23)cc(OC)c1OC	none (no result: Marburg entry inh, Pf growth 96h, HCV inh, Pf growth 48h)
CC(C)CC(N)c1csc(Nc2cc(Oc3ccccc3)ncn2)n1 (stereo not drawn)	none (no result: LASV entry inh, Marburg entry inh, Pf growth 96h, HCV inh, Pf growth 48h)
COc1ccc(-c2nc3c(C)cc(Br)cn3c2Cc2cccc(Cl)c2)cc1OC	none (no result: LASV entry inh, Marburg entry inh, Pf growth 96h, HCV inh, Pf growth 48h)
CC(=C/c1ccccc1)/C=N/NC(=O)c1nnn(-c2nonc2N)c1CN1CCC(C)CC1	Marburg entry inh inconclusive, Pf growth 96h inconclusive, HCV inh inconclusive, Pf growth 48h inconclusive
COc1cccc(N2C(C(C)=O)=NN(c3ccccc3)C2c2ccc(N3CCOCC3)cc2)c1 (stereo not drawn)	LASV entry inh inconclusive, Marburg entry inh inconclusive, Pf growth 96h inconclusive, Pf growth 48h 13.1µM
COc1ccccc1N(C)S(=O)(=O)c1ccc(C(=O)Nc2cc(F)ccc2C)cc1	LASV entry inh inconclusive, HCV inh 6.3µM (no result: Pf growth 96h, Pf growth 48h)
COc1ccc(C)cc1NC(=O)CSc1ccc(-c2sc(C)nc2C)nn1	LASV entry inh inconclusive, HCV inh 10µM, Pf growth 48h 12µM
CCCNC(=O)c1c(N)n(-c2cc(OC)cc(OC)c2)c2nc3ccccc3nc12	Pf growth 96h 10.4µM, HCV inh inconclusive, Pf growth 48h inconclusive
Cc1ccc(NC(=O)CSc2nc3ccc(NC(=O)CCc4ccccc4)cc3s2)c(C)c1	none (no result: Pf growth 96h, HCV inh, Pf growth 48h)
COc1ccccc1OCC(=O)Nc1cc(C)ccc1NC(=O)c1ccco1	Pf growth 96h 10.4µM, Pf growth 48h inconclusive
Clc1ccc(CSc2nnc(-c3ccccn3)n2Cc2ccco2)c(Cl)c1	Marburg entry inh inconclusive, Pf growth 96h 15µM, HCV inh inconclusive, Pf growth 48h inconclusive
O=c1c2cccc3c2c(nn1-c1ccccc1)-c1ccccc1-3	Pf growth 96h inconclusive, HCV inh inconclusive

Assay outcomes (PubChem)
